Experimental data: PubChem BioAssay AID1159580 (chemical genetic matrix, 2015)
Hit rate of the full screen: of about 5,500 compounds, about 2,000 (36%) were called active. About 18% were inconclusive and are not listed. Cut-off read from the data, not from the text of the source: active = normalized growth mostly below about 0.91 (no sharp cut-off); inconclusive = no clear call, values can overlap the other calls; inactive = mostly above about 0.92. Some of the results follow.

Experiment: chemical genetic growth profiling, strain panel (AID 1159580);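 note: tested at 20 µM; growth read once vehicle control cultures reached saturation at 30 °C; 1 = growth at the plate median or of vehicle wells; lower values mean less growth of the strain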
Details: growth OD

Measured: normalized growth

O=C(O)c1cc2ccccc2[nH]1
inactive: S. cerevisiae deletion strains, locus YJR075W, strain HOC1, active compounds read low 1.01 | S. cerevisiae deletion strains, locus YKL009W, strain mrt4, active compounds read low 0.991 | S. cerevisiae deletion strains, locus YKL068W, active compounds read low 1 | S. cerevisiae deletion strains, locus YKL085W, strain MDH1 (second series), active compounds read low 1.02 | S. cerevisiae deletion strains, locus YKL085W, strain MDH1, active compounds read low 1.02 | S. cerevisiae deletion strains, locus YKL160W, strain elf1, active compounds read low 0.972 | S. cerevisiae deletion strains, locus YKL190W, strain CNB1, active compounds read low 1 | S. cerevisiae deletion strains, locus YKR001C, strain vps1, active compounds read low 1.02 | S. cerevisiae deletion strains, locus YKR026C, strain gcn3, active compounds read low 0.961 | S. cerevisiae deletion strains, locus YKR091W, strain srl3, active compounds read low 0.98 | S. cerevisiae deletion strains, locus YLL001W, strain dnm1, active compounds read low 0.974 | S. cerevisiae deletion strains, locus YLL026W, active compounds read low 1 | S. cerevisiae deletion strains, locus YLL041C, strain sdh2, active compounds read low 0.989 | S. cerevisiae deletion strains, locus YLR027C, strain aat2, active compounds read low 0.993 | S. cerevisiae deletion strains, locus YLR039C, strain RIC1, active compounds read low 1.01 | S. cerevisiae deletion strains, locus YLR058C, strain SHM2, active compounds read low 1.01 | S. cerevisiae deletion strains, locus YLR102C, strain apc9, active compounds read low 1.02 | S. cerevisiae deletion strains, locus YLR113W, strain HOG1, active compounds read low 0.95 | S. cerevisiae deletion strains, locus YLR221C, strain rsa3, active compounds read low 0.989 | S. cerevisiae deletion strains, locus YLR258W, strain gsy2, active compounds read low 0.989 | S. cerevisiae deletion strains, locus YLR262C, strain YPT6 (second series), active compounds read low 0.991 | S. cerevisiae deletion strains, locus YLR262C, strain YPT6, active compounds read low 1.05 | S. cerevisiae deletion strains, locus YLR268W, strain sec22, active compounds read low 1.01 | S. cerevisiae deletion strains, locus YLR320W, strain mms22, active compounds read low 1.01 | S. cerevisiae deletion strains, locus YLR330W, strain CHS5, active compounds read low 1.01 | S. cerevisiae deletion strains, locus YLR342W, strain FKS1 (second series), active compounds read low 0.993 | S. cerevisiae deletion strains, locus YLR342W, strain FKS1, active compounds read low 0.991 | S. cerevisiae deletion strains, locus YLR357W, strain rsc2, active compounds read low 0.983 | S. cerevisiae deletion strains, locus YLR370C, strain arc18, active compounds read low 0.989 | S. cerevisiae deletion strains, locus YLR371W, strain rom2, active compounds read low 1.01 | S. cerevisiae deletion strains, locus YLR384C, strain iki3, active compounds read low 0.976 | S. cerevisiae deletion strains, locus YLR418C, strain cdc73, active compounds read low 1.01 | S. cerevisiae deletion strains, locus YML016C, strain PPZ1, active compounds read low 1.01 | S. cerevisiae deletion strains, locus YML032C, strain rad52, active compounds read low 1 | S. cerevisiae deletion strains, locus YML120C, strain ndi1, active compounds read low 0.979 | S. cerevisiae deletion strains, locus YML124C, strain tub3, active compounds read low 1.01 | S. cerevisiae deletion strains, locus YMR058W, strain fet3, active compounds read low 0.975 | S. cerevisiae deletion strains, locus YMR078C, strain ctf18, active compounds read low 1.02 | S. cerevisiae deletion strains, locus YMR125W, strain sto1, active compounds read low 0.941 | S. cerevisiae deletion strains, locus YMR129W, active compounds read low 0.987 | S. cerevisiae deletion strains, locus YMR205C, strain PFK2, active compounds read low 1.02 | S. cerevisiae deletion strains, locus YMR223W, strain ubp8, active compounds read low 1.01 | S. cerevisiae deletion strains, locus YMR231W, strain pep5, active compounds read low 1 | S. cerevisiae deletion strains, locus YMR263W, strain SAP30, active compounds read low 1.01 | S. cerevisiae deletion strains, locus YMR307W, strain GAS1, active compounds read low 1.04 | S. cerevisiae deletion strains, locus YNL067W, strain RPL9B, active compounds read low 1.01 | S. cerevisiae deletion strains, locus YNL071W, strain lat1, active compounds read low 0.986 | S. cerevisiae deletion strains, locus YNL128W, strain TEP1, active compounds read low 1 | S. cerevisiae deletion strains, locus YNL153C, strain GIM3, active compounds read low 1.01 | S. cerevisiae deletion strains, locus YNL183C, strain NPR1, active compounds read low 0.915 | S. cerevisiae deletion strains, locus YNL209W, strain ssb2, active compounds read low 0.984 | S. cerevisiae deletion strains, locus YNL233W, strain BNI4, active compounds read low 1 | S. cerevisiae deletion strains, locus YNL248C, strain rpa49, active compounds read low 0.954 | S. cerevisiae deletion strains, locus YNL250W, strain rad50, active compounds read low 1 | S. cerevisiae deletion strains, locus YNL271C, strain bni1, active compounds read low 1.01 | S. cerevisiae deletion strains, locus YNL298W, strain CLA4, active compounds read low 1 | S. cerevisiae deletion strains, locus YNL307C, strain MCK1, active compounds read low 1.02 | S. cerevisiae deletion strains, locus YNL322C, strain KRE1 (second series), active compounds read low 0.979 | S. cerevisiae deletion strains, locus YNL322C, strain KRE1, active compounds read low 1.02 | S. cerevisiae deletion strains, locus YNR049C, strain mso1, active compounds read low 0.983 | S. cerevisiae deletion strains, locus YNR052C, strain pop2, active compounds read low 1.02 | S. cerevisiae deletion strains, locus YOL006C, strain TOP1, active compounds read low 1.04 | S. cerevisiae deletion strains, locus YOL012C, strain htz1 1.07 | S. cerevisiae deletion strains, locus YOL147C, strain pex11, active compounds read low 1.01 | S. cerevisiae deletion strains, locus YOR001W, strain rrp6, active compounds read low 0.963 | S. cerevisiae deletion strains, locus YOR061W, strain CKA2, active compounds read low 1.01 | S. cerevisiae deletion strains, locus YOR069W, strain VPS5, active compounds read low 0.991 | S. cerevisiae deletion strains, locus YOR070C, strain gyp1, active compounds read low 0.999 | S. cerevisiae deletion strains, locus YOR080W, strain dia2, active compounds read low 0.99 | S. cerevisiae deletion strains, locus YOR083W, strain WHI5, active compounds read low 0.967 | S. cerevisiae deletion strains, locus YOR106W, strain vam3, active compounds read low 0.972 | S. cerevisiae deletion strains, locus YOR136W, strain idh2, active compounds read low 1.02 | S. cerevisiae deletion strains, locus YOR144C, strain elg1, active compounds read low 1.02 | S. cerevisiae deletion strains, locus YOR184W, strain ser1, active compounds read low 1 | S. cerevisiae deletion strains, locus YOR231W, strain MKK1, active compounds read low 0.995 | S. cerevisiae deletion strains, locus YOR265W, strain rbl2, active compounds read low 0.991 | S. cerevisiae deletion strains, locus YOR270C, strain vph1, active compounds read low 0.974 | S. cerevisiae deletion strains, locus YOR290C, strain snf2, active compounds read low 0.955 | S. cerevisiae deletion strains, locus YOR316C, strain cot1, active compounds read low 1.02 | S. cerevisiae deletion strains, locus YPL051W, strain arl3, active compounds read low 0.979 | S. cerevisiae deletion strains, locus YPL055C, strain LGE1, active compounds read low 0.998 | S. cerevisiae deletion strains, locus YPL078C, strain atp4, active compounds read low 0.948 | S. cerevisiae deletion strains, locus YPL106C, strain sse1, active compounds read low 0.972 | S. cerevisiae deletion strains, locus YPL240C, strain hsp82, active compounds read low 0.997 | S. cerevisiae deletion strains, locus YPL241C, strain CIN2, active compounds read low 1.06 | S. cerevisiae deletion strains, locus YPL256C, strain CLN2, active compounds read low 1 | S. cerevisiae deletion strains, locus YPR119W, strain clb2, active compounds read low 1 | S. cerevisiae deletion strains, locus YPR141C, strain kar3, active compounds read low 0.996 | S. cerevisiae deletion strains, locus YPR163C, strain tif3, active compounds read low 1.01 | S. cerevisiae deletion strains, locus YPR167C, strain met16, active compounds read low 1.02 | S. cerevisiae deletion strains, strain wtn01, active compounds read low 1.01 | S. cerevisiae strains, strain wild type, active compounds read low 0.994
